# Assays:
# Test in all cases: DAPPL (digital affinity profiling via proximity ligation, sequencing); 10 mM Tris-HCl pH 7.5, 50 mM NaCl, 1 mM DTT, 4% glycerol, room temperature, 30 min; GST-TFs on glutathione beads, 16-mer random dsDNA library, 0.1% formaldehyde crosslink after washing; high values mean tight binding
# FLI1 = molecular target: T1, FLI1 (Homo sapiens, UniProt Q01543 1-452); details: protein: recombinant; tags: N-terminal GST; dsDNA, one strand shown
# T1 sequence: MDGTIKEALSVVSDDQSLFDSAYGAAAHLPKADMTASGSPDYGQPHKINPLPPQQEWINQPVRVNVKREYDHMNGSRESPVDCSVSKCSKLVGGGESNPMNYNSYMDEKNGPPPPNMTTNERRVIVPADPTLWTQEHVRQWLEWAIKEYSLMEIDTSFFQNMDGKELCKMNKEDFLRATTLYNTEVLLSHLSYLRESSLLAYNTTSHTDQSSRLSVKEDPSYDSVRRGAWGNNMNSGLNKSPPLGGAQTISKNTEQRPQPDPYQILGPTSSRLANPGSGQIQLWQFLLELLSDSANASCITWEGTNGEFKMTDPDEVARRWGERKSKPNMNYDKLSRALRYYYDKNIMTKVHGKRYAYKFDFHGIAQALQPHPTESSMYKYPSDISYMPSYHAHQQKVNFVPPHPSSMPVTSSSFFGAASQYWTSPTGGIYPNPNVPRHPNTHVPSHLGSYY
# Summary of the method: (§1)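 GST fusions of human transcription factors were expressed in yeast and captured with glutathione beads. Once given DNA barcodes and pooled alongside a tag-only sample, they were incubated for 30 min at room temperature with 200 nmole of a random double-stranded 16-mer DNA library in Tris/NaCl/DTT/glycerol buffer, then washed, crosslinked (0.1% formaldehyde), proximity-ligated, PCR-amplified and sequenced on an Illumina NextSeq500. The binding signal of each hexamer is its read frequency for a factor divided by its frequency for the tag-only sample.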
# ELK1 = molecular target: T2, ELK1 (Homo sapiens, UniProt P19419 1-428); details: protein: recombinant; tags: N-terminal GST; dsDNA, one strand shown
# T2 sequence: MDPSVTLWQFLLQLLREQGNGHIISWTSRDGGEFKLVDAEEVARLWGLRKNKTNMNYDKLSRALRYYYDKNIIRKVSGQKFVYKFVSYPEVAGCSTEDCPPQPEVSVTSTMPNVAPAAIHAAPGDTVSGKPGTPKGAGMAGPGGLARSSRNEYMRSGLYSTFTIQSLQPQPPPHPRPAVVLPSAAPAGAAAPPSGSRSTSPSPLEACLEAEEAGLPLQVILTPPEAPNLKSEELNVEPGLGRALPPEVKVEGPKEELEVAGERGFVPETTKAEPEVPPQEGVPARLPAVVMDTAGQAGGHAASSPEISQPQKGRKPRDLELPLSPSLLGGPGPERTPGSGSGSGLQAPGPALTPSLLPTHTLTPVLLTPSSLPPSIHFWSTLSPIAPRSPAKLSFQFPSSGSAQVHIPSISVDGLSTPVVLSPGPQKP
# Summary of the method: as §1
# GABPA = molecular target: T3, GABPA (Homo sapiens, UniProt Q06546 1-454); details: protein: recombinant; tags: N-terminal GST; dsDNA, one strand shown
# T3 sequence: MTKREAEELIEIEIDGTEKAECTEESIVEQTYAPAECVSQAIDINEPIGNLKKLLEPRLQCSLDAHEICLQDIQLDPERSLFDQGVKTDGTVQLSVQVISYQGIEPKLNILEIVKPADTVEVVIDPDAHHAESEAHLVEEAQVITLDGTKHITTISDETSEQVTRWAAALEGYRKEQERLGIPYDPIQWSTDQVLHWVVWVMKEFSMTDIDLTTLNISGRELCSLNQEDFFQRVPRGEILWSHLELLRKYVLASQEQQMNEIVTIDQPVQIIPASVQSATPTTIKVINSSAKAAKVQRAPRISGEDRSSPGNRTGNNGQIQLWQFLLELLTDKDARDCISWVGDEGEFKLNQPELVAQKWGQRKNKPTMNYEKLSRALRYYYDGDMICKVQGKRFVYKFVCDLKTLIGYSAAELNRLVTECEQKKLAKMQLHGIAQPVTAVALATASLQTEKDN
# Summary of the method: as §1
# ERG = molecular target: T4, ERG (Homo sapiens, UniProt P11308 1-479); details: protein: recombinant; tags: N-terminal GST; dsDNA, one strand shown
# T4 sequence: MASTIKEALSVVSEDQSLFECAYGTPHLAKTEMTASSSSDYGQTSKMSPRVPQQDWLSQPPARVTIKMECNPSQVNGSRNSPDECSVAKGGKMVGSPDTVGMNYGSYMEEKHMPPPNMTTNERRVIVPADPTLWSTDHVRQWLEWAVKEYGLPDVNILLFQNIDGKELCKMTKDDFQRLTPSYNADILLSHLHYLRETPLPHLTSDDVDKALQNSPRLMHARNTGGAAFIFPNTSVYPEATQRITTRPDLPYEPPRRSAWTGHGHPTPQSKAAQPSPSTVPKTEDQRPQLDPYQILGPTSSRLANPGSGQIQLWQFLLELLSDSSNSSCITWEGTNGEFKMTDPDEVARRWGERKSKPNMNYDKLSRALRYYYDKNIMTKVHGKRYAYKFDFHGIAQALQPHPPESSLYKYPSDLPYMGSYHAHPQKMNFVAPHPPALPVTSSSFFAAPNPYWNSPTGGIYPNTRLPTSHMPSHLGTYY
# Summary of the method: as §1
# ELF1 = ELF1 (Homo sapiens, UniProt P32519 1-619); details: protein: recombinant; tags: N-terminal GST; dsDNA, one strand shown
# ELF1, sequence (P32519 whole entry): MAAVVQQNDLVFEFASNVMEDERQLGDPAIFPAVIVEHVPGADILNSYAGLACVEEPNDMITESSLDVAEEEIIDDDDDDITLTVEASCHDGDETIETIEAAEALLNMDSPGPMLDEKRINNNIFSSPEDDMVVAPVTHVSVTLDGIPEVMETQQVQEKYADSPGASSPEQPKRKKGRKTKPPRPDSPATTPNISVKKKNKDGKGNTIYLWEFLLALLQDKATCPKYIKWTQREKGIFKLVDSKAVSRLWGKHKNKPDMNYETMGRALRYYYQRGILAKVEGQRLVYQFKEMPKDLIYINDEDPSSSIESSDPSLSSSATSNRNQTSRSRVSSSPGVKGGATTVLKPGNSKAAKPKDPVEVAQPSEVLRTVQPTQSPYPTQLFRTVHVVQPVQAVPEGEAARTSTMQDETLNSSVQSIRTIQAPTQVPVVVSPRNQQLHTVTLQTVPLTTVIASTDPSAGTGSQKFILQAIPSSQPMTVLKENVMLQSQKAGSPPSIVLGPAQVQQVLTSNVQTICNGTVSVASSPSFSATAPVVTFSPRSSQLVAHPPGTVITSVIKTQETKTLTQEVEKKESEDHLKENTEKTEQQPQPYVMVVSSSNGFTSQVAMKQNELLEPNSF
# Summary of the method: as §1
# EHF = molecular target: T5, EHF (Homo sapiens, UniProt Q9NZC4 1-300); details: protein: recombinant; tags: N-terminal GST; dsDNA, one strand shown
# T5 sequence: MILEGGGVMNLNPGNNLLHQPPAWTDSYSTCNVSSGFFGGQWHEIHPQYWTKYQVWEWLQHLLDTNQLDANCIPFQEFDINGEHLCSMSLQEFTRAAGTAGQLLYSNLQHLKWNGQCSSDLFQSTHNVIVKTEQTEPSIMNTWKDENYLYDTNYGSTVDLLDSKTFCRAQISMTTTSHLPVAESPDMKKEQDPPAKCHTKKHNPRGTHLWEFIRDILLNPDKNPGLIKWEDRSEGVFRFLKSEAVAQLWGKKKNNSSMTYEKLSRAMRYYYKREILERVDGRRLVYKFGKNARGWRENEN
# Summary of the method: as §1
# SPI1 = SPI1 (Homo sapiens, UniProt P17947 1-270); details: protein: recombinant; tags: N-terminal GST; dsDNA, one strand shown
# Summary of the method: as §1
# SPIB = SPIB (Homo sapiens, UniProt Q01892 1-262); details: protein: recombinant; tags: N-terminal GST; dsDNA, one strand shown
# SPIB, sequence (Q01892 whole entry): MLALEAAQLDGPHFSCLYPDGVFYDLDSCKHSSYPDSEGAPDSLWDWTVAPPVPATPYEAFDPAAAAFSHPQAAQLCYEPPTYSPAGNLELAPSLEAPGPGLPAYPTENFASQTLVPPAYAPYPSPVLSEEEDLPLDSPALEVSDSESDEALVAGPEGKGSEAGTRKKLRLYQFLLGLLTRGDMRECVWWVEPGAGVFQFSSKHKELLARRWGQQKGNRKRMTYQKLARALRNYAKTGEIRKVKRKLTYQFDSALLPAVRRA
# Summary of the method: as §1
# ELK3 = molecular target: T6, ELK3 (Homo sapiens, UniProt P41970 1-407); details: protein: recombinant; tags: N-terminal GST; dsDNA, one strand shown
# T6 sequence: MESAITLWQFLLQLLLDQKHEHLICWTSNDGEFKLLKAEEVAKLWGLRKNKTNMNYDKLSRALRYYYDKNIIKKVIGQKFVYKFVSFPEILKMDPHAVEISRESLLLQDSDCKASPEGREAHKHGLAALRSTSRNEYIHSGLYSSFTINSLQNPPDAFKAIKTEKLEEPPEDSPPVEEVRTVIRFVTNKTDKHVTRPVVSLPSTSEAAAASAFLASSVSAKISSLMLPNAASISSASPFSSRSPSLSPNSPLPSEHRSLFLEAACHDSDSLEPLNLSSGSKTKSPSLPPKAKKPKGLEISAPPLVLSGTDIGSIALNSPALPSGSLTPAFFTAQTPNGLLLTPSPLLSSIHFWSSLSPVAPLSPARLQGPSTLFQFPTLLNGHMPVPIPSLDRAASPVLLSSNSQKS
# Summary of the method: as §1
# FEV = molecular target: T7, FEV (Homo sapiens, UniProt Q99581 1-238); details: protein: recombinant; tags: N-terminal GST; dsDNA, one strand shown
# T7 sequence: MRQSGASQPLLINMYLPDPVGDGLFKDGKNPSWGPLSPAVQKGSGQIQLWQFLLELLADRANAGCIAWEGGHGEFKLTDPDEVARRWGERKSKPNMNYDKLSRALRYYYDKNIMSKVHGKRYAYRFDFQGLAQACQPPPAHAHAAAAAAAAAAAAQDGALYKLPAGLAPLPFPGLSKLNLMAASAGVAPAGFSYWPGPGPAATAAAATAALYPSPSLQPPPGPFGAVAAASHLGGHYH
# Summary of the method: as §1
# ETV5 = ETV5 (Homo sapiens, UniProt P41161 1-510); details: protein: recombinant; tags: N-terminal GST; dsDNA, one strand shown
# ETV5, sequence (P41161 whole entry): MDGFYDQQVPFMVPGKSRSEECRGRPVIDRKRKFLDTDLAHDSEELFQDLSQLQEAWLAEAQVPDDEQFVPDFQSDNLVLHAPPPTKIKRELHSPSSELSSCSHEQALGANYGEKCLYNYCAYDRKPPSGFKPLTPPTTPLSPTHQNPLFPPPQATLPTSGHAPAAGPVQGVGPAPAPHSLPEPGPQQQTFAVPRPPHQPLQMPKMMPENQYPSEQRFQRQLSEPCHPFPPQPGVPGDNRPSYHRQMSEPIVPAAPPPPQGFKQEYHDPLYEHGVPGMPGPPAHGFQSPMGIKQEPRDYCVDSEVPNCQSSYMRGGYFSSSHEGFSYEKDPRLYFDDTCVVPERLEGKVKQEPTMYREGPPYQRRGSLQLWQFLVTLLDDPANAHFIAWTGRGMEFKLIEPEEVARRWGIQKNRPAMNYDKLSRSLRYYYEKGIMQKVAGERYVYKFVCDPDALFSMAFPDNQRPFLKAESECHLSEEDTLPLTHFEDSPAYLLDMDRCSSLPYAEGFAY
# Summary of the method: as §1
# HSF1 = HSF1 (Homo sapiens, UniProt Q00613 1-529); details: protein: recombinant; tags: N-terminal GST; chain copies: 3; dsDNA, one strand shown
# HSF1, sequence (Q00613 whole entry): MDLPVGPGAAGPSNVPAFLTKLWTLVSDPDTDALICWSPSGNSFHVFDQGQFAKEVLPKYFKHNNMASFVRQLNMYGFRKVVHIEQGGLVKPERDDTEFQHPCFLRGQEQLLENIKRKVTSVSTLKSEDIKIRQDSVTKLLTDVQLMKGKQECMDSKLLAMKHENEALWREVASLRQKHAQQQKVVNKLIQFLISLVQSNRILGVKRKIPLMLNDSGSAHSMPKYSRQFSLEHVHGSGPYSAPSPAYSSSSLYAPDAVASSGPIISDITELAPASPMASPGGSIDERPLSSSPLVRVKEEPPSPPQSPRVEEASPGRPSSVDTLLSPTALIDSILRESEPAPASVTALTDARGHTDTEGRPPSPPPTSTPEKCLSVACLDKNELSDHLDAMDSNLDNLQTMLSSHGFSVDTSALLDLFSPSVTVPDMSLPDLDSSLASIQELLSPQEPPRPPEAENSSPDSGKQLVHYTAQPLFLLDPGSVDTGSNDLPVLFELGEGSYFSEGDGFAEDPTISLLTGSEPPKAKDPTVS
# Summary of the method: as §1
# SPIC = molecular target: T8, SPIC (Homo sapiens, UniProt Q8N5J4 1-248); details: protein: recombinant; tags: N-terminal GST; dsDNA, one strand shown
# T8 sequence: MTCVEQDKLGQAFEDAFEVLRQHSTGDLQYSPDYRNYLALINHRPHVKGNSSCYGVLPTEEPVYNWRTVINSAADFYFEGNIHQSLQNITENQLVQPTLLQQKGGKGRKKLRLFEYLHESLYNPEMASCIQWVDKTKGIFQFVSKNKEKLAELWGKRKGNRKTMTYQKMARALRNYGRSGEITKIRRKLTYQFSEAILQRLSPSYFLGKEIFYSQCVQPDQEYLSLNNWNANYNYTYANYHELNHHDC
# Summary of the method: as §1
# ELF4 = ELF4 (Homo sapiens, UniProt Q99607 1-663); details: protein: recombinant; tags: N-terminal GST; dsDNA, one strand shown
# ELF4, sequence (Q99607 whole entry): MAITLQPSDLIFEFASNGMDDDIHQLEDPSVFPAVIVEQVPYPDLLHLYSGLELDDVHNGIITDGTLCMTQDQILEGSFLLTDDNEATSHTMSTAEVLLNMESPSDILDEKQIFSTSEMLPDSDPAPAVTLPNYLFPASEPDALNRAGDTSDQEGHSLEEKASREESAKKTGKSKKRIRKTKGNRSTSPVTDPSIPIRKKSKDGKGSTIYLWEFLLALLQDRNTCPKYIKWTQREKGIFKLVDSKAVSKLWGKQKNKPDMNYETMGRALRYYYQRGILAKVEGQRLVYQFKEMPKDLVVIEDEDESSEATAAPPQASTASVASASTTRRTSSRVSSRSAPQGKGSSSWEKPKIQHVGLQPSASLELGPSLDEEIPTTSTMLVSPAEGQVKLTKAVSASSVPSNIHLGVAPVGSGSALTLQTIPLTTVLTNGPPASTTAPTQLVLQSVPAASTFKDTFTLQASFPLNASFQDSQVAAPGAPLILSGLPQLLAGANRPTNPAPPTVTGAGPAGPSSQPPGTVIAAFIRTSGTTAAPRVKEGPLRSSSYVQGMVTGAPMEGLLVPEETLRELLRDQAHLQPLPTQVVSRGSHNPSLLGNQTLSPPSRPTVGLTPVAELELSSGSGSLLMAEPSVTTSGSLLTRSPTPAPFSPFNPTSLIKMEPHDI
# Summary of the method: as §1
# ELK4 = molecular target: T9, ELK4 (Homo sapiens, UniProt P28324-2 1-405); details: protein: recombinant; tags: N-terminal GST; dsDNA, one strand shown
# T9 sequence: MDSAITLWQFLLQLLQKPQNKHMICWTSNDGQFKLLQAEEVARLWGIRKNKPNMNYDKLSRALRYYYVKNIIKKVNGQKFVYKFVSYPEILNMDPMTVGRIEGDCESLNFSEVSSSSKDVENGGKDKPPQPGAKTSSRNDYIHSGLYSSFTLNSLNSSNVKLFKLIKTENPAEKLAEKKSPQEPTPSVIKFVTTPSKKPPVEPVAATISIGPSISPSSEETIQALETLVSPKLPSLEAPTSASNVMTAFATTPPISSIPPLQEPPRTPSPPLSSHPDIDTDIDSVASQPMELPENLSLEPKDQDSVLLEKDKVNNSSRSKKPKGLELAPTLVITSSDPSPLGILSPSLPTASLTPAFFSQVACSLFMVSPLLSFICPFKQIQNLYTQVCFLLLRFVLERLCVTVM
# Summary of the method: as §1
# ETV2 = molecular target: T10, ETV2 (Homo sapiens, UniProt O00321 1-342); details: protein: recombinant; tags: N-terminal GST; dsDNA, one strand shown
# T10 sequence: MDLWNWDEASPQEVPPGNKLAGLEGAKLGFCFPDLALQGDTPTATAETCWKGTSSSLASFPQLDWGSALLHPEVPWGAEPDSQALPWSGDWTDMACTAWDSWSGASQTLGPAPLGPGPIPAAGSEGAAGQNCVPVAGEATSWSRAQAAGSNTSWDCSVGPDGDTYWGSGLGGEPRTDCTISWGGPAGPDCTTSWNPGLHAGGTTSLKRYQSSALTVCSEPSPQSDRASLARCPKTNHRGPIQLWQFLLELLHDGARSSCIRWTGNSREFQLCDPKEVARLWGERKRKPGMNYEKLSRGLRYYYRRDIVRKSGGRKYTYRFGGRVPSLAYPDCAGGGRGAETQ
# Summary of the method: as §1
# ELF3 = molecular target: T11, ELF3 (Homo sapiens, UniProt P78545 1-371); details: protein: recombinant; tags: N-terminal GST; dsDNA, one strand shown
# T11 sequence: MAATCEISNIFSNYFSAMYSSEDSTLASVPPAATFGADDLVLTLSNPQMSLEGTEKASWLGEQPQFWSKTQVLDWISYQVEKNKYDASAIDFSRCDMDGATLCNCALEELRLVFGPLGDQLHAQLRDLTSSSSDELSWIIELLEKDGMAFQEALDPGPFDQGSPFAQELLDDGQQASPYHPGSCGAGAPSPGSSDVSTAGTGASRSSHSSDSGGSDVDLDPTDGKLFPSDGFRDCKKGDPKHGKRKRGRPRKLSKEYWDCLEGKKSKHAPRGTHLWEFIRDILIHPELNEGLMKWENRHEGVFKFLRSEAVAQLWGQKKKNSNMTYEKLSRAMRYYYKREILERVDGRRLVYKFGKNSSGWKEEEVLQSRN
# Summary of the method: as §1
# CRX = CRX (Homo sapiens, UniProt O43186 1-299); details: protein: recombinant; tags: N-terminal GST; dsDNA, one strand shown
# CRX, sequence (O43186 whole entry): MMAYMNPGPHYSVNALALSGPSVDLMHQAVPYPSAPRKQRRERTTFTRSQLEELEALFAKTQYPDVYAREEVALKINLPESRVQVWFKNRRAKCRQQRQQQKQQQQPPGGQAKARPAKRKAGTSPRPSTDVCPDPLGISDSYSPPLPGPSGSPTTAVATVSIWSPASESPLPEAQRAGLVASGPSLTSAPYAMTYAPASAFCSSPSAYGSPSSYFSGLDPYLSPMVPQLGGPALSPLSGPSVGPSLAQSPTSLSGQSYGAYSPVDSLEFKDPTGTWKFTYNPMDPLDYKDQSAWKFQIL
# Summary of the method: as §1
# ETV1 = ETV1 (Homo sapiens, UniProt P50549 1-477); details: protein: recombinant; tags: N-terminal GST; dsDNA, one strand shown
# ETV1, sequence (P50549 whole entry): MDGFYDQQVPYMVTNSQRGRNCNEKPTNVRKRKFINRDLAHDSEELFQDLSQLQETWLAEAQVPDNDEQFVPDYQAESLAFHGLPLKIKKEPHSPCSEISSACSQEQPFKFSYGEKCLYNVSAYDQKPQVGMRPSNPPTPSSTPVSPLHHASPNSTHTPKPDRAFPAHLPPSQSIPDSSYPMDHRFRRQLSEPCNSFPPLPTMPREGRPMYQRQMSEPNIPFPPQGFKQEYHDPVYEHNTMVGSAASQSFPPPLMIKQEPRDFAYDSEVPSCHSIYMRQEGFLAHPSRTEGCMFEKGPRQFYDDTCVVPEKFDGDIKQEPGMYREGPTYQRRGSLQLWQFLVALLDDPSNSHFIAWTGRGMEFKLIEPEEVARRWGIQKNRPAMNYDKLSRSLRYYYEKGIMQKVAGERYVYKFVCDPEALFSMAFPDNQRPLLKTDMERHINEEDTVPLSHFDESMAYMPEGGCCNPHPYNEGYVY
# Summary of the method: as §1
sequence,measurement,setting,value
GTCTTA,binding signal,FLI1,"1.1 fold enrichment (6-mer frequency, TF over GST control)"
same,binding signal,ELK1,"1.14 fold enrichment (6-mer frequency, TF over GST control)"
same,binding signal,GABPA,"1.08 fold enrichment (6-mer frequency, TF over GST control)"
same,binding signal,ERG,"1.06 fold enrichment (6-mer frequency, TF over GST control)"
same,binding signal,ELF1,"1.11 fold enrichment (6-mer frequency, TF over GST control)"
same,binding signal,EHF,"1.08 fold enrichment (6-mer frequency, TF over GST control)"
same,binding signal,SPI1,"1.14 fold enrichment (6-mer frequency, TF over GST control)"
same,binding signal,SPIB,"1.14 fold enrichment (6-mer frequency, TF over GST control)"
same,binding signal,ELK3,"1.06 fold enrichment (6-mer frequency, TF over GST control)"
same,binding signal,FEV,"1.07 fold enrichment (6-mer frequency, TF over GST control)"
same,binding signal,ETV5,"1.14 fold enrichment (6-mer frequency, TF over GST control)"
same,binding signal,HSF1,"1.35 fold enrichment (6-mer frequency, TF over GST control)"
same,binding signal,SPIC,"1.07 fold enrichment (6-mer frequency, TF over GST control)"
same,binding signal,ELF4,"1.08 fold enrichment (6-mer frequency, TF over GST control)"
same,binding signal,ELK4,"1.04 fold enrichment (6-mer frequency, TF over GST control)"
same,binding signal,ETV2,"1.14 fold enrichment (6-mer frequency, TF over GST control)"
same,binding signal,ELF3,"1.16 fold enrichment (6-mer frequency, TF over GST control)"
same,binding signal,CRX,"1.94 fold enrichment (6-mer frequency, TF over GST control)"
same,binding signal,ETV1,"1.15 fold enrichment (6-mer frequency, TF over GST control)"

# — article PMC7862700, “An all-to-all approach to the identification of sequence-specific readers for epigenetic DNA modifications on cytosine”
